Experimental data reported in PubChem BioAssay (NCI).
This is part of a sample that, as a whole, favours compounds with a hit. Of some 83,000 tested, about 20% had one in any assay.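 How to read the values: 0–100, growth inhibition (40 = 60% inhibited); 0, no net growth; -100 to 0, cell death (-40 = 40% of starting cells died; -100 = all dead).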 Values without a mark were called inactive. Active and inactive are the calls of the source.

test system: CCRF-CEM leukemia; test: NCI-60 one-dose screen, 48 h (100 = growth as untreated, 0 = no growth, -100 = all killed); settings: 10 µM
Experimental: Growth inhibition of the CCRF-CEM human tumor cell line is measured as a screen for anti-cancer activity. Cells are grown in 96 well plates and exposed to the test compound for 48 hours. Compounds are tested at a single concentration, which is 10^-5 M for most compounds. The reported endpoint is percent growth (GI% or GIPRCNT), where numbers from 0 - 100% represent growth inhibition, and numbers from -100% - 0 represent cell death. For example, a value of 40 represents 60% growth inhibition. A value of 0 means no net growth occurred over the course of the experiment. A value of -40 indicates 40% of cells at the beginning of the experiment died by the end of the experiment. A value of -100 means all cells are dead at the end of the experiment.
NCI-60 Human Tumor Cell Lines Screen was performed using the standard one-dose NCI protocol, which is described in more detail at https://dtp.cancer.gov/discovery_development/nci-60/default.htm.
Compounds with GIPRCNT values below 10 were considered active. Activity score was based on GIPRCNT using the following formula: […]
Score is 0 for GIPRCNT values of 100 or above, 50 for GIPRCNT values of 0, and 100 for GIPRCNT values of -100.

`COc1cc(Nc2ncnc(Nc3ccc4c(n3)NC(=O)C(C)(C)O4)n2)cc(OC)c1OC` was tested. Which growth did it give?
Its growth is 25.1%.

`COc1ccc2c(c1)sc1nc(-c3ccccc3)c(-c3ccsc3)n12` was tested. Which growth did it give?
The growth was 23.2%.

With `N#CSCC1CC(O)(c2ccccc2)CC(c2ccc(Cl)cc2)O1` (stereo not given) as the compound, how does the growth read?
Its growth is 15%.

Which growth does the source give for `CN(C)c1ccc(/C=C/C=N/NC(=O)c2cc(O)c(O)c(O)c2)cc1` here?
Its growth is 16.1%.

With `O=C(Nc1ccncc1)C(=O)c1cn(S(=O)(=O)c2cccc(Cl)c2)c2ccccc12` as the compound, how does the growth read?
Its growth is 72.4%.

Which growth does the source give for `N#Cc1cc(-c2cc3ccccc3o2)oc1N` here?
The growth was -29.6% (active).

Which growth does the source give for `COc1cc2cc3c(nc2cc1OC)CCN3Cc1ccc(NC(=O)Nc2ccc(F)cc2F)cc1` here?
The growth was 71.7%.

Which growth does the source give for `Nc1c(C(=O)Nc2cccc(F)c2)sc2nc3c(cc12)C(=O)CCC3` here?
The growth was 17.9%.

For `CCOC(=O)C(NC(=O)C(Cl)Cl)C(O)c1ccccc1` (stereo not given), which growth is on record?
The growth was 150%.

How did the growth turn out when `CCCCCCCCCCCCCC[n+]1ccc(C(N)=O)cc1` was run?
Its growth is 2.78% (active).

How did the growth turn out when `Nc1nc(N)c(NC(=O)CNc2ccc(C(=O)O)cc2)c(N)n1` was run?
The growth was 98%.

Which growth does the source give for `c1ccc2c(c1)oc1c3cccnc3ccc21` here?
The growth was 111%.

Which growth does the source give for `O=C1/C(=C/c2ccc([N+](=O)[O-])s2)Oc2ccccc21` here?
Its growth is -13% (active).

How did the growth turn out when `COc1ccccc1CNCCN1C(=O)c2ccc3c4c(ccc(c24)C1=O)C(=O)N(CCNCc1ccccc1OC)C3=O` was run?
The growth was -50.3% (active).

How did the growth turn out when `Cc1cc(N(CCCNc2ccnc3cc(Cl)ccc23)Cc2cccs2)nc(Cl)n1` was run?
Its growth is 42%.

Which growth does the source give for `O=S(=O)(NCCNc1nccc(-c2c(-c3ccc(F)cc3)nc3sccn23)n1)c1ccc2ccccc2c1` here?
Its growth is 61.7%.

How did the growth turn out when `CC1CC(=O)OC(C)C1` (stereo not given) was run?
Its growth is 101%.

Which growth does the source give for `COC(=O)C(=C\c1ccc2c(c1)OCO2)/C(=C/c1ccc2c(c1)OCO2)C(=O)OC` here?
Its growth is 101%.

How did the growth turn out when `COc1ccc(-c2cc(/C=C3\C(=O)Nc4ccc(OC)cc43)[nH]n2)cc1` was run?
The growth was 18.1%.

For `O=c1[nH]c2ccc(Cl)cc2c2ccccc12`, which growth is on record?
Its growth is 99.3%.

With `CCC1(C(C)C)NC(=O)NC1=O` (stereo not given) as the compound, how does the growth read?
The growth was 92.4%.

With `Nc1ncn(C2OC(CO)C(O)C2O)c(=O)n1` (stereo not given) as the compound, how does the growth read?
The growth was -7.84% (active).

How did the growth turn out when `CC(C)N(CCNc1nc(C(Cl)(Cl)Cl)nc2cc(Cl)ccc12)C(C)C` was run?
Its growth is -8.62% (active).

How did the growth turn out when `O=c1cc(-c2ccccc2)[nH]n1-c1nc2ccccc2[nH]1` was run?
The growth was 11.9%.

`COc1cc(C(=O)N2CCN(c3ccccc3OC)CC2)c(N)cc1OCCCN1CCN(c2ccccc2OC)CC1` was tested. Which growth did it give?
The growth was 4.33% (active).

How did the growth turn out when `CC12O[C@H](C[C@@H](OC(=O)c3ccccc3)[C@H]1O)n1c3ccccc3c3c4c(c5c6ccccc6n2c5c31)C(=O)NC4=O` was run?
Its growth is 64%.

With `COc1cc(-c2cc(/C=C/C(=O)c3ccc(Cl)c(Cl)c3)[nH]n2)cc(OC)c1OC` as the compound, how does the growth read?
Its growth is 3% (active).

For `Cn1c([N+](=O)[O-])cnc1/C=C1\Oc2ccc(Cl)cc2C1=O`, which growth is on record?
Its growth is -11.8% (active).

`N=C1c2nc3n(c2C(=O)c2nc4n(c21)CCCC4)CCCC3` was tested. Which growth did it give?
The growth was 92.9%.

`CCOC(=O)N1C/C(=C/c2ccc(OC)cc2)C(=O)/C(=C/c2ccc(OC)cc2)C1` was tested. Which growth did it give?
The growth was 6.4% (active).

How did the growth turn out when `COc1cc(-c2cc(/C=C3\C(=O)Nc4ccc(Cl)cc43)[nH]n2)cc(OC)c1OC` was run?
The growth was 10.7%.

Which growth does the source give for `Cc1ccc(-c2n[nH]c(=O)c3noc(-c4ccc(C)cc4)c23)cc1` here?
The growth was 17.5%.

Which growth does the source give for `O=C(Nc1cccc(-n2cc(-c3ccncc3)c(-c3ccc(O)c(Cl)c3)n2)c1)Nc1ccc(Cl)c(Cl)c1` here?
The growth was 0.782% (active).

Which growth does the source give for `CCCCCCCNc1nc(C=O)ncc1-c1ccc(C(F)(F)F)cc1` here?
The growth was 83.9%.

For `COc1cc(/C=C\c2cc(OC)c(OC)c(OC)c2)cc(NS(=O)(=O)c2ccc(Cl)cc2)c1OC`, which growth is on record?
The growth was 14.6%.

`CC[C@H]1CCC/C=C/[C@@H]2C[C@H](O)C[C@H]2[C@H](O)/C=C/C(=O)O1` was tested. Which growth did it give?
Its growth is 7.71% (active).

With `O=C1C(=O)c2ccccc2C(O)=C1CCCc1ccc(C2CCCCCC2)cc1` as the compound, how does the growth read?
The growth was 34.7%.

With `O=C(Nc1cccc(-n2cc(-c3ccncc3)c(-c3ccc(O)c(Cl)c3)n2)c1)c1ccc(Cl)c(Cl)c1` as the compound, how does the growth read?
Its growth is 33%.

How did the growth turn out when `Clc1ccc(Nc2ccnc(NCCCNc3ccnc4cc(Cl)ccc34)n2)cc1` was run?
The growth was -19.9% (active).

For `CCOCCOCCOCCOCCOCCOCCOCCOCCOCCO` (tested in a mixture with another compound), which growth is on record?
The growth was -39.9% (active).
